Screening results (PubChem)
Most compounds without a hit are left out; they make up all but 12% or so of the library.
CHX counter = Cycloheximide Counterscreen for Small Molecule Inhibitors of Shiga Toxin; cell reporter, cycloheximide protein synthesis inhibition counterscreen; max response, %; hit rate 12% among 300,000; AID 2314, 2010; in the data active = max response mostly above about 13%, no sharp cut-off; inactive = mostly below about 14%; note: read at 38.3 µM for the half of the compounds with a filed dose; 0% is about no effect
SARS PLP yeast = qHTS of Yeast-based Assay for SARS-CoV PLP; S. cerevisiae expressing SARS-CoV PLpro, growth rescue; Potency, µM (top dose mostly 32.9 µM), for inactives: at the highest dose activity, positive = growth rescue, most hits filed as activators; hit rate 0.19% among 330,000; note: potency is the fitted concentration of half-maximal effect; 0% is about no effect; nearly all actives have a fitted effect of over 55% in size
NS1 function inh = qHTS Assay for Inhibitors of Influenza NS1 Protein Function | Potency, µM (doses to about 46.1 µM), for the others: at the top dose activity, positive = more growth | hit rate 0.4% among 270,000; note: potency is the fitted concentration of half-maximal effect; actives are rising curves; nearly all actives have a fitted effect of over 50% in size
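S. cerevisiae expressing influenza A NS1, grown in glucose, washed, then diluted 1:100 into pH 6.0 -URA galactose medium with 23 nl compound. Growth recovery read as OD600; NS1-free strain serves as control.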
Shiga toxin inh = A qHTS for Small Molecule Inhibitors of Shiga Toxin. Vero cells, Shiga toxin protein synthesis inhibition reporter. inhibition, % at 38.7 µM. hit rate 9.2% among 290,000. AID 2315, 2010; in the data active = inhibition mostly above about 28%, no sharp cut-off; inactive = mostly below about 43%; note: 0% is about no effect
The depositor's hits bear a star; ? = inconclusive; . = no result given; + = active, no number. Unless noted, calls come from the whole dose curve.

SMILES	CHX counter	SARS PLP yeast	NS1 function inh	Shiga toxin inh
CCS(=O)(=O)CCSC1OC(COC(C)=O)C(OC(C)=O)C(OC(C)=O)C1OC(C)=O (stereo unspecified)	-4.3	-0.6%	3.2%	-8.9
CC1(C)Cc2nc3sc4c(SCC(=O)NCc5ccco5)ncnc4c3cc2CO1	51.1*	0.5%	14.7%	99.3*
NS(=O)(=O)c1cccc(NC(=O)COC(=O)Cn2cc(C(F)(F)F)ccc2=O)c1	.	-1.2%	.	.
COc1cccc(-c2cn(C[C@H]3CC[C@@H]([C@@H]4CC[C@H](Cn5cc(-c6cccc(OC)c6)nn5)O4)O3)nn2)c1	6.3	-3.4%	-14.3%	-5.6
Cc1ccc(/C=N/n2c(C)nc3ccccc3c2=O)s1	39.6*	-4.7%	-7.2%	92.5*
COc1ccc(S(=O)(=O)N2Cc3ccccc3CC2C(=O)Nc2nccs2)cc1 (stereo unspecified)	28.6*	-3.4%	1.7%	74.8*
O=C(Nc1ccc(Cl)cn1)Nc1ccccc1Cl	5.8	-1.8%	-6.7%	8.9
CC(=O)Nc1nc(C)nc(C)c1C(C)=O	-0.9	8.2%	2.6%	-10.6
O=C(NCCc1ccccc1)C1CCCN1C(=O)Nc1ccc(F)cc1 (stereo unspecified)	-2.2	1.2%	5.2%	-5.6
O=c1c2c3c(sc2ncn1/N=C/c1cccnc1)CCCC3	25.8*	-0.1%	.	100.2*
CCn1c(O)c(/C=C2\C=Nc3ccccc32)sc1=O	34.4*	-7.7%	5.3%	78.2*
Cc1c(Cl)cccc1NC(=O)N1CCN(C(=O)c2ccco2)CC1	-6.1	1.6%	5.7%	0.5
CCNS(=O)(=O)c1ccc(CCC(=O)NCCC2=CCCCC2)cc1	-3.5	-5.6%	-4.9%	-7.8
O=C(COC(=O)Cc1ccc2c(c1)OCCO2)Nc1ccc(S(=O)(=O)N2CCCC2)cc1	-5.0	5.1%	-7.2%	-30.6
Cc1ncc(CC(=O)n2cc(C(=O)c3cc(F)ccc3O)cn2)s1	33.8*	-1.3%	16.2%	45.2*
Cc1cc(C(=O)NC2CCCN(Cc3ccc(Cl)cc3)C2)no1 (stereo unspecified)	13.1	0.2%	-10.5%	-3.9
CC(C)c1cc(C(=O)NCc2ccco2)no1	41.8*	-12.9%	?	66.3*
CCN(CCO)c1ccc(N=Cc2c(O)n(C)c(=S)[nH]c2=O)cc1	44.2*	0.2%	0.4%	79.9*
CC(=O)c1cccc(N(C(=O)Cn2nnc3ccccc32)C(C(=O)NCc2ccccc2)c2ccccn2)c1 (stereo unspecified)	-1.2	-11.4%	-1.7%	-16.8
O=C(Nc1ccc(NC(=O)c2ccco2)cc1)c1ccco1	-6.4	13.3%	2.0%	-14.2
O=C(Nc1nc2c(s1)CCCC2)c1ccc(N2C(=O)CCC2=O)cc1	37.6*	.	10.4%	72.2*
Cc1cc(=O)[nH]c2c(C)cc(S(=O)(=O)N3CCCCC3)cc12	1.0	-4.8%	-5.9%	3.0
Cn1c(CN2CCCCC2)nc2cc(NC(=O)c3ccc(F)cc3)ccc21	33.5*	0.1%	-7.3%	24.3
O=C(c1cc(COc2ccc(F)c(F)c2)on1)N1CCN(C/C=C/c2ccccc2)CC1	36.7*	-11.9%	-82.3%	44.7*
CCCC(=O)Nc1ccc(NC(=O)c2ccccc2Cl)nc1	40.4*	-0.2%	-6.8%	56.8
SMILES	CHX counter	SARS PLP yeast	NS1 function inh	Shiga toxin inh
Cc1ccc(NC(=O)c2ccccc2O)cc1	33.6*	-85.4%	-81.2%	+
CSCCC(NS(=O)(=O)c1ccccc1F)C(=O)NCCCn1nc(C)cc1C (stereo unspecified)	.	-2.7%	.	.
Cc1ccsc1C(C(=O)NC(C)(C)C)N(Cc1ccco1)C(=O)c1csnn1 (stereo unspecified)	-4.9	2.9%	-2.3%	-1.2
O=C(CC(Nc1ccc(F)cc1)C(=O)O)c1ccccc1 (stereo unspecified)	37.1*	-7.6%	-8.7%	41.1*
Clc1ccc(/C=N/Nc2ncnc3ccccc23)cc1Cl	25.7*	6.4%	-27.7%	89.7*
N#C/C(=N\Nc1ccc(Cl)cc1)C(N)=S	22.9*	-19.8%	-65.7%	45.6*
CC(C)(C)C(=O)COC(=O)c1cccc(NC(=O)c2ccco2)c1	26.8*	-14.3%	-36.1%	27.5
COc1ccc(/C=C(\NC(=O)c2ccc(C)cc2)C(=O)Nc2c(C)n(C)n(-c3ccccc3)c2=O)cc1	-1.7	0.3%	.	-10.9
Cc1ccc(Nc2nc3ccccc3s2)c(C)c1	46.6*	2.2%	-22.8%	93.5*
CN(C(=O)COC(=O)c1cccnc1Nc1cccc(C(F)(F)F)c1)C1CCS(=O)(=O)C1 (stereo unspecified)	-2.6	6.9%	-4.5%	-5.9
COc1ccc(-c2cc(C(=O)Nc3cc(C)ccc3O)no2)cc1	14.0*	0.0%	2.2%	21.9
CN(CC(=O)Nc1ccc(F)c(F)c1F)C(=O)c1nn(Cc2ccccc2)c(=O)c2ccccc12	.	3.1%	.	.
COC(=O)Cc1cc(=O)[nH]c(Nc2nc3ccccc3o2)n1	17.1*	2.7%	22.8%	31.4*
CCOC(=O)c1c(NC(NC(=O)C(C)C)C(Cl)(Cl)Cl)sc2c1CCC2 (stereo unspecified)	15.5*	-29.6%	-4.4%	34.7
